# In the supplement of paper PMC4022240:
# ± gives the standard deviation.
# Experiments:
# Assay in all cases: peptide microarray binding signal (635 nm), min-max normalized on array (fraction of array maximum); higher = stronger binding
# [1] = molecular target: T1, HaloTag-ATRX ADD domain (163-292)
# T1 chain: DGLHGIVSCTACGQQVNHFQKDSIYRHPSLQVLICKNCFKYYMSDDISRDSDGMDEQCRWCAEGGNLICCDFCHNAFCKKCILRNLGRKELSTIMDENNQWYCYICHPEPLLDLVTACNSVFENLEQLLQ
# Procedure, shortened: (§1)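 Histone 13-mer peptide–cellulose conjugates were printed in triplicate on nitrocellulose with a Cy3 tracer, then blocked overnight at 4°C. Arrays were probed for 1 h at 4°C with biotin-labelled HaloTag reader fusions (10 nM to 1 μM) plus streptavidin-Alexa Fluor 647, or with rabbit histone antibodies (1:10,000 to 1:2,000) plus anti-rabbit Alexa 647. An Axon GenePix 4000B scanned 635 nm for signal and 532 nm for misprints. Binding signal is the triplicate-spot mean intensity, min-max scaled per library.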
# [2] = molecular target: HaloTag-ING2 PHD (mouse Ing2 200-280)
# Procedure, shortened: as §1
# [3] = molecular target: anti-H3K4me3 antibody ab8580
# Procedure, shortened: as §1
# [4] = molecular target: anti-H3K9me3 antibody ab8898
# Procedure, shortened: as §1
# [5] = peptide region: H4 1-13, peptide modifications: H4R3me1, binder concentration: 1:2,000 dilution
# [6] = peptide region: H4 1-13, peptide modifications: H4R3me1, binder concentration: 1:10,000 dilution
# [7] = peptide region: H4 1-13, peptide modifications: H4K8ac, binder concentration: 1:2,000 dilution
# [8] = peptide region: H4 1-13, peptide modifications: H4K8ac, binder concentration: 1:10,000 dilution
# [9] = peptide region: H4 1-13, peptide modifications: H4R3cit, binder concentration: 1:2,000 dilution
# [10] = peptide region: H4 1-13, peptide modifications: H4R3cit, binder concentration: 1:10,000 dilution
# [11] = peptide region: H4 1-13, peptide modifications: H4S1ph H4K12ac, binder concentration: 1:2,000 dilution
# [12] = peptide region: H4 1-13, peptide modifications: H4S1ph H4K12ac, binder concentration: 1:10,000 dilution
# [13] = peptide region: H4 1-13, peptide modifications: H4S1ph, binder concentration: 1:2,000 dilution
# [14] = peptide region: H4 1-13, peptide modifications: H4S1ph, binder concentration: 1:10,000 dilution
# [15] = peptide region: H4 1-13, peptide modifications: H4S1ph H4R3me1, binder concentration: 1:2,000 dilution
# [16] = peptide region: H4 1-13, peptide modifications: H4S1ph H4R3me1, binder concentration: 1:10,000 dilution
# [17] = peptide region: H4 1-13, peptide modifications: H4R3me2s, binder concentration: 1:2,000 dilution
# [18] = peptide region: H4 1-13, peptide modifications: H4R3me2s, binder concentration: 1:10,000 dilution
# [19] = peptide region: H4 1-13, peptide modifications: H4K5ac H4K12ac, binder concentration: 1:2,000 dilution
# [20] = peptide region: H4 1-13, peptide modifications: H4K5ac H4K12ac, binder concentration: 1:10,000 dilution
# [21] = peptide region: H4 8-19, peptide modifications: H4K8ac H4K12ac H4K16ac, binder concentration: 1:2,000 dilution
# [22] = peptide region: H4 1-13, peptide modifications: H4S1ph H4K8ac, binder concentration: 1:2,000 dilution
# [23] = peptide region: H4 1-13, peptide modifications: H4S1ph H4K8ac, binder concentration: 1:10,000 dilution
binder,measurement,setting,value
SGRGKGGKGLGKG [H4 1-13 S G Rme G K G G K G L G K G],peptide microarray binding signal,"[1]; peptide region: H4 1-13, peptide modifications: H4R3me1, binder concentration: 50 nM",0.00483 ± 0.00013
same,peptide microarray binding signal,"[1]; peptide region: H4 1-13, peptide modifications: H4R3me1, binder concentration: 500 nM",0.00838 ± 0.0007
same,peptide microarray binding signal,"[2]; peptide region: H4 1-13, peptide modifications: H4R3me1, binder concentration: 10 nM",0.00477 ± 0.00017
same,peptide microarray binding signal,"[2]; peptide region: H4 1-13, peptide modifications: H4R3me1, binder concentration: 100 nM",0.0127 ± 0.0019
same,peptide microarray binding signal,[3]; [5],0.00125 ± 0.00022
same,peptide microarray binding signal,[3]; [6],0.0012 ± 1.2e-05
same,peptide microarray binding signal,[4]; [5],0.000544 ± 6.8e-05
same,peptide microarray binding signal,[4]; [6],0.00115 ± 2e-05
SGRGKGGKGLGKG [H4 1-13 S G R G K G G Kac G L G K G],peptide microarray binding signal,"[1]; peptide region: H4 1-13, peptide modifications: H4K8ac, binder concentration: 50 nM",0.00248 ± 2.9e-05
same,peptide microarray binding signal,"[1]; peptide region: H4 1-13, peptide modifications: H4K8ac, binder concentration: 500 nM",0.00481 ± 8.5e-05
same,peptide microarray binding signal,"[2]; peptide region: H4 1-13, peptide modifications: H4K8ac, binder concentration: 10 nM",0.002626 ± 1.5e-05
same,peptide microarray binding signal,"[2]; peptide region: H4 1-13, peptide modifications: H4K8ac, binder concentration: 100 nM",0.00546 ± 0.00011
same,peptide microarray binding signal,[3]; [7],0.000434 ± 1.2e-05
same,peptide microarray binding signal,[3]; [8],0.000628 ± 6.7e-06
same,peptide microarray binding signal,[4]; [7],9.06e-05 ± 3.5e-06
same,peptide microarray binding signal,[4]; [8],0.000346 ± 3.8e-06
SGRGKGGKGLGKG [H4 1-13 S G Rcit G K G G K G L G K G],peptide microarray binding signal,"[1]; peptide region: H4 1-13, peptide modifications: H4R3cit, binder concentration: 50 nM",0.00524 ± 0.00048
same,peptide microarray binding signal,"[1]; peptide region: H4 1-13, peptide modifications: H4R3cit, binder concentration: 500 nM",0.0149 ± 0.00041
same,peptide microarray binding signal,"[2]; peptide region: H4 1-13, peptide modifications: H4R3cit, binder concentration: 10 nM",0.00209 ± 0.00016
same,peptide microarray binding signal,"[2]; peptide region: H4 1-13, peptide modifications: H4R3cit, binder concentration: 100 nM",0.00468 ± 0.00014
same,peptide microarray binding signal,[3]; [9],0.00104 ± 0.00043
same,peptide microarray binding signal,[3]; [10],0.001997 ± 1.8e-05
same,peptide microarray binding signal,[4]; [9],0.00199 ± 3.7e-05
same,peptide microarray binding signal,[4]; [10],0.00161 ± 4.1e-05
SGRGKGGKGLGKG [H4 1-13 Sph G R G K G G K G L G Kac G],peptide microarray binding signal,"[1]; peptide region: H4 1-13, peptide modifications: H4S1ph H4K12ac, binder concentration: 50 nM",0.00392 ± 0.00035
same,peptide microarray binding signal,"[1]; peptide region: H4 1-13, peptide modifications: H4S1ph H4K12ac, binder concentration: 500 nM",0.0105 ± 0.00038
same,peptide microarray binding signal,"[2]; peptide region: H4 1-13, peptide modifications: H4S1ph H4K12ac, binder concentration: 10 nM",0.00269 ± 6.6e-05
same,peptide microarray binding signal,"[2]; peptide region: H4 1-13, peptide modifications: H4S1ph H4K12ac, binder concentration: 100 nM",0.00893 ± 0.00049
same,peptide microarray binding signal,[3]; [11],0.000378 ± 1e-05
same,peptide microarray binding signal,[3]; [12],0.000742 ± 1.3e-05
same,peptide microarray binding signal,[4]; [11],0.000649 ± 0.00018
same,peptide microarray binding signal,[4]; [12],0.00075 ± 7.9e-06
SGRGKGGKGLGKG [H4 1-13 Sph G R G K G G K G L G K G],peptide microarray binding signal,"[1]; peptide region: H4 1-13, peptide modifications: H4S1ph, binder concentration: 50 nM",0.00608 ± 0.0013
same,peptide microarray binding signal,"[1]; peptide region: H4 1-13, peptide modifications: H4S1ph, binder concentration: 500 nM",0.0121 ± 0.00045
same,peptide microarray binding signal,"[2]; peptide region: H4 1-13, peptide modifications: H4S1ph, binder concentration: 10 nM",0.00328 ± 0.00014
same,peptide microarray binding signal,"[2]; peptide region: H4 1-13, peptide modifications: H4S1ph, binder concentration: 100 nM",0.0039 ± 0.00041
same,peptide microarray binding signal,[3]; [13],0.00111 ± 0.00012
same,peptide microarray binding signal,[3]; [14],0.00131 ± 2.6e-05
same,peptide microarray binding signal,[4]; [13],0.000362 ± 6.3e-06
same,peptide microarray binding signal,[4]; [14],0.00075 ± 7.9e-06
SGRGKGGKGLGKG [H4 1-13 Sph G Rme G K G G K G L G K G],peptide microarray binding signal,"[1]; peptide region: H4 1-13, peptide modifications: H4S1ph H4R3me1, binder concentration: 50 nM",0.00467 ± 0.00075
same,peptide microarray binding signal,"[1]; peptide region: H4 1-13, peptide modifications: H4S1ph H4R3me1, binder concentration: 500 nM",0.0107 ± 0.00059
same,peptide microarray binding signal,"[2]; peptide region: H4 1-13, peptide modifications: H4S1ph H4R3me1, binder concentration: 10 nM",0.00149
same,peptide microarray binding signal,"[2]; peptide region: H4 1-13, peptide modifications: H4S1ph H4R3me1, binder concentration: 100 nM",0.00276 ± 6.8e-05
same,peptide microarray binding signal,[3]; [15],0.000132 ± 1.5e-06
same,peptide microarray binding signal,[3]; [16],0.000742 ± 1.3e-05
same,peptide microarray binding signal,[4]; [15],0.000347 ± 7e-06
same,peptide microarray binding signal,[4]; [16],0.000577 ± 1.2e-05
SGRGKGGKGLGKG [H4 1-13 S G Rme2s G K G G K G L G K G],peptide microarray binding signal,"[1]; peptide region: H4 1-13, peptide modifications: H4R3me2s, binder concentration: 50 nM",0.00304 ± 5.1e-05
same,peptide microarray binding signal,"[1]; peptide region: H4 1-13, peptide modifications: H4R3me2s, binder concentration: 500 nM",0.0107 ± 0.0019
same,peptide microarray binding signal,"[2]; peptide region: H4 1-13, peptide modifications: H4R3me2s, binder concentration: 10 nM",0.00161 ± 0.00016
same,peptide microarray binding signal,"[2]; peptide region: H4 1-13, peptide modifications: H4R3me2s, binder concentration: 100 nM",0.00468 ± 0.0011
same,peptide microarray binding signal,[3]; [17],0.000227 ± 2.2e-05
same,peptide microarray binding signal,[3]; [18],0.00097 ± 4.3e-05
same,peptide microarray binding signal,[4]; [17],0.000317 ± 3.5e-05
same,peptide microarray binding signal,[4]; [18],0.000461
SGRGKGGKGLGKG [H4 1-13 S G R G Kac G G K G L G Kac G],peptide microarray binding signal,"[1]; peptide region: H4 1-13, peptide modifications: H4K5ac H4K12ac, binder concentration: 50 nM",0.00552 ± 0.00053
same,peptide microarray binding signal,"[1]; peptide region: H4 1-13, peptide modifications: H4K5ac H4K12ac, binder concentration: 500 nM",0.0164 ± 0.0029
same,peptide microarray binding signal,"[2]; peptide region: H4 1-13, peptide modifications: H4K5ac H4K12ac, binder concentration: 10 nM",0.00352 ± 0.00063
same,peptide microarray binding signal,"[2]; peptide region: H4 1-13, peptide modifications: H4K5ac H4K12ac, binder concentration: 100 nM",0.00822 ± 0.0021
same,peptide microarray binding signal,[3]; [19],0.000547 ± 0.00012
same,peptide microarray binding signal,[3]; [20],0.00217 ± 0.00014
same,peptide microarray binding signal,[4]; [19],0.00131 ± 0.00038
same,peptide microarray binding signal,[4]; [20],0.00196 ± 8e-05
KGLGKGGAKRHRK [H4 8-19 Kac G L G Kac G G A Kac R H R K],peptide microarray binding signal,"[1]; peptide region: H4 8-19, peptide modifications: H4K8ac H4K12ac H4K16ac, binder concentration: 500 nM",0.000476 ± 4.9e-06
same,peptide microarray binding signal,"[2]; peptide region: H4 8-19, peptide modifications: H4K8ac H4K12ac H4K16ac, binder concentration: 100 nM",7.09e-05 ± 1.5e-06
same,peptide microarray binding signal,[3]; [21],1.89e-05 ± 2.2e-07
same,peptide microarray binding signal,[4]; [21],3.02e-05 ± 3.4e-07
SGRGKGGKGLGKG [H4 1-13 Sph G R G K G G Kac G L G K G],peptide microarray binding signal,"[1]; peptide region: H4 1-13, peptide modifications: H4S1ph H4K8ac, binder concentration: 50 nM",0.00445 ± 0.00043
same,peptide microarray binding signal,"[1]; peptide region: H4 1-13, peptide modifications: H4S1ph H4K8ac, binder concentration: 500 nM",0.0149 ± 0.0018
same,peptide microarray binding signal,"[2]; peptide region: H4 1-13, peptide modifications: H4S1ph H4K8ac, binder concentration: 10 nM",0.00251 ± 3.8e-05
same,peptide microarray binding signal,"[2]; peptide region: H4 1-13, peptide modifications: H4S1ph H4K8ac, binder concentration: 100 nM",0.00503 ± 0.00084
same,peptide microarray binding signal,[3]; [22],0.000359 ± 1.8e-05
same,peptide microarray binding signal,[3]; [23],0.000742 ± 1.3e-05
same,peptide microarray binding signal,[4]; [22],0.000332 ± 6.7e-06
same,peptide microarray binding signal,[4]; [23],0.000577 ± 6.2e-06
